Data: PubChem BioAssay
Activity calls are given as the source filed them.

What was measured:
[1] = small molecules captured by biotinylated probe aFSTL3 – biochemical, small-molecule microarray, fluorescence 635/667, stem cell growth factor project, primary screen (AID 1064); conditions: higher = more signal;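 further: measures binding of the biotinylated anti-FSTL3 antibody to printed compounds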
[2] = binders from COS7 lysate, DM2A8 probe, primary screen, torsin A project, cell lysate, small-molecule microarray, fluorescence 635/667 (AID 1065); conditions: higher = more signal, COS7 lysate expressing mutant human TOR1A
[3] = small molecules captured by biotinylated probe aFGF2 – biochemical, small-molecule microarray, fluorescence 635/667, stem cell growth factor project, primary screen (AID 1067); conditions: higher = more signal;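 further: measures binding of biotinylated aFGF2 protein to printed compounds on slides; z-score merges feature fluorescence and signal-to-noise across triplicate slides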
[4] = small molecules captured by biotinylated probe aFGF10 – biochemical, small-molecule microarray, fluorescence 635/667, stem cell growth factor project, primary screen (AID 1071); conditions: higher = more signal;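 further: score merges 667 nm spot intensity and signal to noise from triplicate slides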
[5] = target: Neurogenic locus notch homolog protein 2 (Homo sapiens) (UniProt Q04721); experiment: small molecules binding Notch2 protein – biochemical, small-molecule microarray, 635 nm fluorescence, stem cell growth factors, primary screen (AID 1073); conditions: higher = more signal
[6] = target: Pro-neuregulin-1, membrane-bound isoform (Homo sapiens) (UniProt Q02297); experiment: small molecules binding neuregulin-1 protein – biochemical, small-molecule microarray, fluorescence 635/667, psychiatric disease protein project, primary screen (AID 1075); conditions: NRG1 binding, 635 nm fluorescence, higher = more signal;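 further: score combines 667 nm spot fluorescence with signal to noise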
[7] = test system: Neuregulin-1 EGF-like domain; experiment: small molecules binding NRG1 EGF domain – biochemical, small-molecule microarray, 635 nm fluorescence, primary screen (AID 1081); conditions: higher = more signal;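 further: binding of the protein to compounds printed on small-molecule microarray slides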
[8] = FRG1 expression reporter modulators in myotubes – cell-based, C2C12 myotubes, firefly/Renilla luciferase, luminescence, FRG1 inhibition for FSHD, primary screen (AID 1084); conditions: FRG1 promoter luciferase, higher = more signal, called active from +8 up or from −8 down
[9] = small molecules captured by biotinylated probe aFST – biochemical, small-molecule microarray, fluorescence 635/667, stem cell growth factor project, primary screen (AID 1086); conditions: higher = more signal;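 further: score merges 667 nm fluorescence with signal-to-noise of each printed compound spot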
[10] = binders of probe aHhip on microarray, primary screen, stem cell growth factor project, biochemical, small-molecule microarray, fluorescence 635/667 (AID 1087); conditions: higher = more signal;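 further: score merges spot fluorescence at 667nm with spot signal to noise ratio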
[11] = test system: PRMT1 (protein arginine N-methyltransferase 1); experiment: small molecules binding arginine methyltransferase PRMT1 – biochemical, small-molecule microarray, 635 nm fluorescence, primary screen (AID 1088); conditions: higher = more signal;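 further: binding of Prmt1 protein to compounds spotted on small-molecule microarray slides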
[12] = growth effects on S. cerevisiae YJM789 – YJM789 clinical isolate, OD600, 24 h, basal, primary screen (AID 1089); conditions: higher = more signal, called active from +8 up or from −8 down;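 further: growth of clinical yeast isolate S. cerevisiae YJM 789 seeded 1000 cells per well; test concentration not given here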
[13] = S. pombe growth modifiers, basal conditions – strain 972, OD600, 24 h, no modulator, primary screen (AID 1090);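 further: basal condition with compound alone and no growth modifier present; test concentration not given here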; conditions: S. pombe 972 growth, higher = more signal, called active from +8 up or from −8 down
[14] = budding yeast growth modifiers under rapamycin – strain BY4716, OD600, 96 h, primary screen (AID 1091); further: test concentration not given here; conditions: S. cerevisiae BY4716 + rapamycin, higher = more signal, called active from +8 up or from −8 down
[15] = target: Torsin-1A-interacting protein 2 (Homo sapiens) (UniProt Q8NFQ8); experiment: small molecules binding lysate-expressed LULL1 – cell lysate, human LULL1 lysate, 635/667 nm fluorescence, primary screen (AID 1092); conditions: small-molecule microarray, hLULL1 lysate binding, 635 nm fluorescence; higher = more signal;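 further: probe is lysate of COS7 cells overexpressing human LULL1; score merges per-feature 667 nm fluorescence with signal-to-noise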
[16] = optical density change of DRC41 E. coli – strain DRC41, OD650, 24 h, E. coli filamentation project, primary screen (AID 1093);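 further: MC1000 strain lacking acrAB efflux and sulA so SOS filamentation is blocked; test concentration not given here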; conditions: E. coli DRC41 growth, higher = more signal, called active from +8 up or from −8 down
[17] = probe aLefty2 binding to arrayed compounds – biochemical, biotinylated probe, 635/667 nm fluorescence, primary screen (AID 1094); conditions: small-molecule microarray, higher = more signal;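 further: score merges spot fluorescence near 667 nm with spot signal-to-noise ratio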
[18] = test system: Noggin (protein binding on small-molecule microarray); experiment: small molecules binding Noggin protein – biochemical, 635/667 nm fluorescence, primary screen (AID 1095); conditions: 635 nm fluorescence, higher = more signal;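 further: score merges 667 nm feature fluorescence with signal to noise over triplicate slides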
[19] = target: Neurogenic locus notch homolog protein 3 (Homo sapiens) (UniProt Q9UM47); experiment: small molecules binding NOTCH3 protein – biochemical, 635/667 nm fluorescence, primary screen (AID 1096); conditions: small-molecule microarray, 635 nm fluorescence, higher = more signal
[20] = probe aEGFR binding to arrayed compounds – biochemical, biotinylated probe, 635/667 nm fluorescence, primary screen (AID 1097); conditions: small-molecule microarray, higher = more signal;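 further: probe is a biotinylated anti-EGFR antibody binding compounds printed on slides; score combines fluorescence near 667 nm and signal to noise of each spot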

Chain of Torsin-1A-interacting protein 2 (Homo sapiens) (Q8NFQ8 whole entry, looked up): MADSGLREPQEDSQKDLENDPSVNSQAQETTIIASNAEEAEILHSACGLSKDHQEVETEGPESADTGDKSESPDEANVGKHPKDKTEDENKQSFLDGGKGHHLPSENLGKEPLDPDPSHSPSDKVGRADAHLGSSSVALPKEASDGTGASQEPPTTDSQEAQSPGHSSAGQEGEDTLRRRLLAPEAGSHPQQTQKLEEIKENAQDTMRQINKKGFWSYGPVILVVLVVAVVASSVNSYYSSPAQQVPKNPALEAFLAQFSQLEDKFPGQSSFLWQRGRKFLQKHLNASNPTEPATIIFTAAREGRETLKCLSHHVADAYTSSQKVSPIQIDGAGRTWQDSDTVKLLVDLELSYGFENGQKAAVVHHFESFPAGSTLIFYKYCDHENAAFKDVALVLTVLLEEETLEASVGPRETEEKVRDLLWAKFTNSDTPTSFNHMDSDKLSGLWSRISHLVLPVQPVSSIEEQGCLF
Chain of Pro-neuregulin-1, membrane-bound isoform (Homo sapiens) (Q02297 whole entry, looked up, the tested form may be a part, canonical isoform): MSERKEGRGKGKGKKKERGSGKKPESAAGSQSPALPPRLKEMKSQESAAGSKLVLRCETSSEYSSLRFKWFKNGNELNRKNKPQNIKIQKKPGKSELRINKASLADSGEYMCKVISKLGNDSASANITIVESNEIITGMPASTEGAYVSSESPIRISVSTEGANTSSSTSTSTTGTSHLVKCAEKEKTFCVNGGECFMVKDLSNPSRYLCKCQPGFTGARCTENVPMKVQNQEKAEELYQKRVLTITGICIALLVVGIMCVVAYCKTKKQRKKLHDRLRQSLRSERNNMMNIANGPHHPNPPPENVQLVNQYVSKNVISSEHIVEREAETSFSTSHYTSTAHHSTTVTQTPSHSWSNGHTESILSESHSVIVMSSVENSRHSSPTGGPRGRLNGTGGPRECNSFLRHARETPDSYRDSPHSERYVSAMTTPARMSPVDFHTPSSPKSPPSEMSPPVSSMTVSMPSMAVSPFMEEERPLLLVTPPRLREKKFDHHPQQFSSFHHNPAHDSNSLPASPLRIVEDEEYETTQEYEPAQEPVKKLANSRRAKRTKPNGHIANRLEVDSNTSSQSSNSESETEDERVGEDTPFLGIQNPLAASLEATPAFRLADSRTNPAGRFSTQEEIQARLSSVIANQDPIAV
Chain of Neurogenic locus notch homolog protein 2 (Homo sapiens) (Q04721 whole entry, looked up, canonical isoform): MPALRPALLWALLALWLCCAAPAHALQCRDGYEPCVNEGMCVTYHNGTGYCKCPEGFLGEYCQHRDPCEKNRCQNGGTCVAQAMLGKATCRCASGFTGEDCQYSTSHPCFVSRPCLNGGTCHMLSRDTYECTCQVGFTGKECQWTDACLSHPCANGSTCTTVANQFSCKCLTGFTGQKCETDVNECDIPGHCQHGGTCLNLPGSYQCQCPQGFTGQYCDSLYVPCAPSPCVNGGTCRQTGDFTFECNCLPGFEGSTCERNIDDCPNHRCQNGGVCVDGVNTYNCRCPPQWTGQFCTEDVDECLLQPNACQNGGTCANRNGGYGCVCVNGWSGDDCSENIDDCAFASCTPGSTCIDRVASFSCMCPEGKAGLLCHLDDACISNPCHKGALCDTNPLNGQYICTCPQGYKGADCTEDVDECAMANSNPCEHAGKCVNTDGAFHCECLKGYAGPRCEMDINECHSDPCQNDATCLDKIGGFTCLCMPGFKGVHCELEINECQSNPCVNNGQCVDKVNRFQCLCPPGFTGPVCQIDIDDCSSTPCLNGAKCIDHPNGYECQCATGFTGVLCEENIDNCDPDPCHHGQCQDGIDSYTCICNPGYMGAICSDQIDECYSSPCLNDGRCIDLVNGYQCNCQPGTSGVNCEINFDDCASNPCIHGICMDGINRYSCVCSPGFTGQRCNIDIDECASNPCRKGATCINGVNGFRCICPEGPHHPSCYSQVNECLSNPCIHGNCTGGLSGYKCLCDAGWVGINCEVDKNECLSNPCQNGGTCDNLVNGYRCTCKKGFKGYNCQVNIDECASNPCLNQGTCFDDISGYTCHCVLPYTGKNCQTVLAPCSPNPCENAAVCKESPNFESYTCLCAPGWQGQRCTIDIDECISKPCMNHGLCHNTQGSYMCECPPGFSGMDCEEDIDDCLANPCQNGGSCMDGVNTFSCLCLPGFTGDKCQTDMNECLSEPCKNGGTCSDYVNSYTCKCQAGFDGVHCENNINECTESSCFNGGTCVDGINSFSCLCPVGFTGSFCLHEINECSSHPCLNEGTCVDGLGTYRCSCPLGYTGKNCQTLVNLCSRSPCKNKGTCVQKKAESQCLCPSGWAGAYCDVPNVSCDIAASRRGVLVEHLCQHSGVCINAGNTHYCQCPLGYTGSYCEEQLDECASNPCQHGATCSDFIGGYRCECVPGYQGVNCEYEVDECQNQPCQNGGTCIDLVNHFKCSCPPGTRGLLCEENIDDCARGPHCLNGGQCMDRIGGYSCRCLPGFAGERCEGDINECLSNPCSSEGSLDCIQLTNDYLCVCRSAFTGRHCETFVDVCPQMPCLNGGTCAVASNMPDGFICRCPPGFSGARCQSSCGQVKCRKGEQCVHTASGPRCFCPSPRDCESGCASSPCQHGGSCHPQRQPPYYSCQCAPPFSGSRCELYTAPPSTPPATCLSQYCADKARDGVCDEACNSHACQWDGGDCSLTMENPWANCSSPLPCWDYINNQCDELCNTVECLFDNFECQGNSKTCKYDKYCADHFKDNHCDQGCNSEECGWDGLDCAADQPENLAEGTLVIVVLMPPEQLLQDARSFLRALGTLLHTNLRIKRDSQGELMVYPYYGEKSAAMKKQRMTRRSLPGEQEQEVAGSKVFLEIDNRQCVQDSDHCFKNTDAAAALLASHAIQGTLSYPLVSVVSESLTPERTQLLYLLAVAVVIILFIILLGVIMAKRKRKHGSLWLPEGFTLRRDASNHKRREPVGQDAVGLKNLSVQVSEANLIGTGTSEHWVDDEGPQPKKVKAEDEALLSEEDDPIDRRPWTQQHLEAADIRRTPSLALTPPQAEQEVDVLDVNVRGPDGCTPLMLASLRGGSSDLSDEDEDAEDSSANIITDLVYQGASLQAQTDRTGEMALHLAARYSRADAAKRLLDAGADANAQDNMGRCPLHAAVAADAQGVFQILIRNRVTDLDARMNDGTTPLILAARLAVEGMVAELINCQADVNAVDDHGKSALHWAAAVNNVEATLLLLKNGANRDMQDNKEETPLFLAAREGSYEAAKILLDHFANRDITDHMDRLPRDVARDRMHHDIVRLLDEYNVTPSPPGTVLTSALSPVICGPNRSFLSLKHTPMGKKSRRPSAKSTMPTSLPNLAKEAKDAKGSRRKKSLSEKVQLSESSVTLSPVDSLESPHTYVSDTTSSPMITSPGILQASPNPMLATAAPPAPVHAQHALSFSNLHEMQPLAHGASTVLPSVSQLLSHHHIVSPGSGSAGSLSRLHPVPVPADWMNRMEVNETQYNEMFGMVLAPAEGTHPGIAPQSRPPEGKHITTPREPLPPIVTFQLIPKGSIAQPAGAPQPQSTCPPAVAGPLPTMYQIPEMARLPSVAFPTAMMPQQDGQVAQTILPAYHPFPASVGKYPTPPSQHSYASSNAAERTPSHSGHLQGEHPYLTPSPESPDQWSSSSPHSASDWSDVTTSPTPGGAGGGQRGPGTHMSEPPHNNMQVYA

Compound | composite z-score [1] | composite z-score [2] | composite z-score [3] | composite z-score [4] | composite z-score [5] | composite z-score [6] | composite z-score [7] | z-score [8] | composite z-score [9] | composite z-score [10] | composite z-score [11] | z-score [12] | z-score [13] | z-score [14] | composite z-score [15] | z-score [16] | composite z-score [17] | composite z-score [18] | composite z-score [19] | composite z-score [20]
C[C@@H]1NC(=O)[C@H](Cc2ccccc2)NC(=O)[C@@]23C(=O)N[C@@H](Cc4ccccc4)C2[C@H](C)[C@@]2(C)O[C@H]2C3/C=C/C/C=C\CNC1=O (stereo not given in full) | -0.191 | -0.0483 | -0.111 | 0.0009 | -0.315 | -0.318 | -0.603 | -0.225 (inactive) | -0.784 | 0.122 | -0.747 | 0.723 (inactive) | 0.0909 (inactive) | 0.937 (inactive) | -1.73 | -1.38 (inactive) | -0.174 | 0.0939 | -0.769 | -0.171
COCCOC(=O)N1C(=O)[C@@]2(c3cc(C#CC4(O)CCCCCC4)ccc31)[C@H](C(=O)N1CCCCCCC1)[C@H]1C(=O)O[C@H](c3ccccc3)[C@H](c3ccccc3)N1[C@@H]2c1ccc(O)cc1 | 3.29 | 0.536 | 0.416 | 0.345 | 0.899 | 0.768 | 1.2 | -0.492 (inactive) | 2.81 | 1.11 | 1.56 | -0.971 (inactive) | -1.1 (inactive) | 0.772 (inactive) | 2.86 | 2.34 (inactive) | 0.873 | 0.906 | 0.995 | 0.67
C=CCC(OC(C)=O)[C@@H]1[C@@H](N(Cc2cc3ccccc3o2)C(=O)Cc2ccc(F)cc2)c2cc(OCCCO)ccc2N1C(=O)c1ccc(-c2ccccc2)cc1 (stereo not given in full) | 0.117 | -0.103 | -0.116 | -0.263 | -0.079 | -0.399 | -1.03 | 0.051 (inactive) | 0.141 | -0.0645 | -1.44 | -0.277 (inactive) | -0.801 (inactive) | -0.76 (inactive) | 0.292 | 1.64 (inactive) | -0.0598 | -0.737 | -1.02 | -0.178
CC/C=C/C(=O)N(C[C@@H]1CCCO1)[C@@H]1CC(C(=O)NCCO)=C[C@H](Oc2c(I)cc(CO)cc2OC)[C@H]1O | -0.329 | 0.51 | -0.22 | 0.629 | 0.347 | 0.06 | 0.366 | -1.24 (inactive) | -0.176 | -0.0994 | 0.505 | -0.811 (inactive) | -1.79 (inactive) | -1.91 (inactive) | 1.69 | -0.159 (inactive) | 0.0612 | -0.294 | -0.155 | -0.191
O=[N+]([O-])c1ccc(C[n+]2ccc3ccc(O)cc3c2)o1 | -0.493 | 0.449 | -0.146 | 0.169 | 0.37 | 1.49 | 1.11 | 0.468 (inactive) | 0.147 | -0.411 | 0.536 | -0.0384 (inactive) | -7.09 (inactive) | -0.5 (inactive) | 0.803 | -2.03 (inactive) | -0.155 | -0.147 | 0.791 | -0.0867
CC(C)[Si](OCC[C@H]1O[C@]2(C(=O)N(Cc3ccccc3)c3ccccc32)[C@@H](C)[C@@H]1[Si](C)(C)O)(C(C)C)C(C)C | -0.143 | -0.149 | -0.25 | 0.164 | -0.0407 | 0.676 | -0.0474 | 0.562 (inactive) | 0.292 | 0.0373 | 0.489 | 1.11 (inactive) | -0.259 (inactive) | 1.24 (inactive) | 0.414 | 1.05 (inactive) | -0.149 | -0.139 | -0.0636 | -0.109
C=CC[C@]1(C(N)=O)N=C(c2ccc(OCCCO)cc2)O[C@H]1c1ccccc1CN=[N+]=[N-] | 1.12 | 1.36 | -0.0881 | -0.333 | 0.0233 | 1.87 | 1.34 | 1.2 (inactive) | 0.326 | -0.0994 | 1.1 | -1.36 (inactive) | -0.881 (inactive) | -0.655 (inactive) | 3.05 | 1.85 (inactive) | 0.0565 | 0.126 | -0.907 | 0.0183
CO[C@H]1COC(=O)[C@H](C)COC(=O)[C@H](Cc2ccccc2)NC(=O)CC=C[C@H]1C | 0.34 | 0.355 | -0.167 | -0.106 | -0.889 | -0.339 | -0.942 | -0.412 (inactive) | 0.0716 | -0.455 | -0.0111 | 0.43 (inactive) | -0.854 (inactive) | -0.798 (inactive) | -0.826 | 0.195 (inactive) | 0.0128 | 0.952 | -0.447 | -0.139
CCOC(=O)C1=C[C@@H](c2ccccc2)N(S(=O)(=O)c2ccc(C)cc2)[C@H]1c1ccc(F)cc1 | -0.0809 | 0.347 | -0.0317 | 0.493 | 1.6 | 0.871 | 0.949 | -2.62 (inactive) | 0.541 | 0.0139 | 1.56 | 0.575 (inactive) | 2.18 (inactive) | 2.39 (inactive) | 3.06 | -0.382 (inactive) | -0.0141 | 0.512 | 1.09 | 0.0624
CCCC/C=C/[C@H]([C@@H](O)Cc1ccccc1)N(CC#Cc1ccccc1)Cc1ccccc1Br | 1.22 | -0.37 | -0.21 | -1.17 | -0.749 | -0.169 | -0.291 | -0.506 (inactive) | -0.74 | -0.584 | -0.439 | 0.933 (inactive) | -0.972 (inactive) | 0.0956 (inactive) | -0.0817 | 2.92 (inactive) | 0.0735 | -2.07 | -1.4 | -0.428
